The values that follow come from ChEMBL document CHEMBL1961873, “Compounds: GSK PKIS; Assays: Nanosyn kinase panel” (2012).

The target of test [1] is 5'-AMP-activated protein kinase catalytic subunit alpha-2 (Homo sapiens) (UniProt P54646). As to conditions: at 1 µM.
Test [2] addresses T1, NUAK family SNF1-like kinase 1 (Homo sapiens) (UniProt O60285).
T1 sequence (whole entry): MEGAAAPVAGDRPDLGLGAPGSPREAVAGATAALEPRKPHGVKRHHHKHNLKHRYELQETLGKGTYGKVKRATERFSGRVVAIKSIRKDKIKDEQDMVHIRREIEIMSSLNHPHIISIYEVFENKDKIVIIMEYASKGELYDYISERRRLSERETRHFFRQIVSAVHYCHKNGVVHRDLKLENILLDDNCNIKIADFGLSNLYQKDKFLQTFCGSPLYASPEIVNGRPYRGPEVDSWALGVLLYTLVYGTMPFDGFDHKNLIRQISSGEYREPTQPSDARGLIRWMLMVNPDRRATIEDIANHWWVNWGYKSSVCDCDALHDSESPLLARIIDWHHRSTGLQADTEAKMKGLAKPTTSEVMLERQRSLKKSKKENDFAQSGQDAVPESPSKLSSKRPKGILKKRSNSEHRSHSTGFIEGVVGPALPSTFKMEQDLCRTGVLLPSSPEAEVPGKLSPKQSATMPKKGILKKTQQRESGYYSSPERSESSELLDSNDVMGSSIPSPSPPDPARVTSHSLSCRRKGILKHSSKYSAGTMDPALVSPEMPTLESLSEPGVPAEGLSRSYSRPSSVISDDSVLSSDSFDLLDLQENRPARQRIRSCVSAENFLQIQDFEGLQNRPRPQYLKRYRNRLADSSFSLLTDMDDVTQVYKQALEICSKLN
Particulars: at 0.1 µM.

For test [3], the target named is T1, NUAK family SNF1-like kinase 1 (Homo sapiens). As to conditions: at 1 µM.
Test [4] concerns the target T2, Serine/threonine-protein kinase BRSK1 (Homo sapiens) (UniProt Q8TDC3).
T2 sequence (whole entry): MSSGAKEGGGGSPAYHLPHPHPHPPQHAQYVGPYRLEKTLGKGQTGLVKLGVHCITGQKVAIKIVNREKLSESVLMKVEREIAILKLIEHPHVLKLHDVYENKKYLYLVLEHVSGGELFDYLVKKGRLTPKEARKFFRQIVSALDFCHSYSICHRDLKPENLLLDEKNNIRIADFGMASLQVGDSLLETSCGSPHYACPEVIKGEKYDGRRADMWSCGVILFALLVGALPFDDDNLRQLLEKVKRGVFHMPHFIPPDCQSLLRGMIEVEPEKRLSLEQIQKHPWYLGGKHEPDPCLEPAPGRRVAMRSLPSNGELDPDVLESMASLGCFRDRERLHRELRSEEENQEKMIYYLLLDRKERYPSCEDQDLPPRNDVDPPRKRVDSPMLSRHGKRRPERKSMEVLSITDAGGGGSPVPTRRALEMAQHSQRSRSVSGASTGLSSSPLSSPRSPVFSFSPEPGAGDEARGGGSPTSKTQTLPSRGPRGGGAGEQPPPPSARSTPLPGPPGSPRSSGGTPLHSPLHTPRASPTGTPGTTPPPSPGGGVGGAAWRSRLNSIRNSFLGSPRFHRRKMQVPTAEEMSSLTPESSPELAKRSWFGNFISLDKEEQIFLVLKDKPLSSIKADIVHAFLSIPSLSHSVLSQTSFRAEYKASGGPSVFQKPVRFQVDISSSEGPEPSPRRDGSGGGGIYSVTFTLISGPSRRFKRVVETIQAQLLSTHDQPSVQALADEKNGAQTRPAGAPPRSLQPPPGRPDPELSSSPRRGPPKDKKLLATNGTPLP
Particulars: at 0.1 µM.

Test [5] concerns the target T2, Serine/threonine-protein kinase BRSK1 (Homo sapiens). As to conditions: at 1 µM.
Test [6] addresses T3, Serine/threonine-protein kinase BRSK2 (Homo sapiens) (UniProt Q8IWQ3).
T3 sequence (whole entry): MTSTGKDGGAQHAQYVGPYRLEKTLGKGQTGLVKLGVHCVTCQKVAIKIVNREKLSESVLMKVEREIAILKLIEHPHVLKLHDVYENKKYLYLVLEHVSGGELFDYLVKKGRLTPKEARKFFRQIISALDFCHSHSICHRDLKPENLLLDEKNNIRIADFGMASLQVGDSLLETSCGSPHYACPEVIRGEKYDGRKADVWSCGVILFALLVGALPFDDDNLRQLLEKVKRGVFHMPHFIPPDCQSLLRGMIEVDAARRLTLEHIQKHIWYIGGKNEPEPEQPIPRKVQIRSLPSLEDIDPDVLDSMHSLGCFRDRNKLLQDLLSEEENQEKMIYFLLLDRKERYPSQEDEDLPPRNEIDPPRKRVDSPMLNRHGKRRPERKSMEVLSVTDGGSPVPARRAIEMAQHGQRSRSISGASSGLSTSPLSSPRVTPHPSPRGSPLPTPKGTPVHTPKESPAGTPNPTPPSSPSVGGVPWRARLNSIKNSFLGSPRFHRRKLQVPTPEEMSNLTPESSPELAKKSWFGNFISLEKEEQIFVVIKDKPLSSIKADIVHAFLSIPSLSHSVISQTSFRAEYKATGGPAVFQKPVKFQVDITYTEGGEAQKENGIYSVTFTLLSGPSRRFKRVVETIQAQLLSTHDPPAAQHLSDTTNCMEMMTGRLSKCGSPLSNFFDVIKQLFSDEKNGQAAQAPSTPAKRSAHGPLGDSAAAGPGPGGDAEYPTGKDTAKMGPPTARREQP
As to conditions: at 0.1 µM.

Test [7] concerns the target T3, Serine/threonine-protein kinase BRSK2 (Homo sapiens). Particulars: at 1 µM.
Test [8] addresses Calcium/calmodulin-dependent protein kinase type 1D (Homo sapiens) (UniProt Q8IU85). As to conditions: at 0.1 µM.
For test [9] the target is unchanged. Particulars: at 1 µM.
The target in test [10] is Calcium/calmodulin-dependent protein kinase type II subunit alpha (Homo sapiens) (UniProt Q9UQM7). Particulars: at 0.1 µM.
Sequence of Calcium/calmodulin-dependent protein kinase type II subunit alpha (Homo sapiens) (Q9UQM7 whole entry): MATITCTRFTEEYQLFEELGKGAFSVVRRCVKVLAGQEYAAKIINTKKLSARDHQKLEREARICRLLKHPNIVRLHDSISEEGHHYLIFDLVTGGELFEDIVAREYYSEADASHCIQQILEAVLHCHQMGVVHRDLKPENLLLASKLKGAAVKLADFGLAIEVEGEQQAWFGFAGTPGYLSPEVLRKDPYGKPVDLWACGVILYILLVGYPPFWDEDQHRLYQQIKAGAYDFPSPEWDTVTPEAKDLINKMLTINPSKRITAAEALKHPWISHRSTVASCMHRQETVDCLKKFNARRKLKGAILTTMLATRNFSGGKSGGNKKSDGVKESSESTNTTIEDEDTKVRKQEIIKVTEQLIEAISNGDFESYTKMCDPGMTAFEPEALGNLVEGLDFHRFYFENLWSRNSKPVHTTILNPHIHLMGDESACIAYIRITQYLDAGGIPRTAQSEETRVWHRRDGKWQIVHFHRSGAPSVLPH
Test [11] shares this target. Particulars: at 1 µM.
Test [12] has as its target Calcium/calmodulin-dependent protein kinase type II subunit delta (Homo sapiens) (UniProt Q13557). As to conditions: at 0.1 µM.
For test [13] the target is unchanged. Particulars: at 1 µM.
The target of test [14] is T4, Calcium/calmodulin-dependent protein kinase type IV (Homo sapiens) (UniProt Q16566).
T4 sequence (whole entry): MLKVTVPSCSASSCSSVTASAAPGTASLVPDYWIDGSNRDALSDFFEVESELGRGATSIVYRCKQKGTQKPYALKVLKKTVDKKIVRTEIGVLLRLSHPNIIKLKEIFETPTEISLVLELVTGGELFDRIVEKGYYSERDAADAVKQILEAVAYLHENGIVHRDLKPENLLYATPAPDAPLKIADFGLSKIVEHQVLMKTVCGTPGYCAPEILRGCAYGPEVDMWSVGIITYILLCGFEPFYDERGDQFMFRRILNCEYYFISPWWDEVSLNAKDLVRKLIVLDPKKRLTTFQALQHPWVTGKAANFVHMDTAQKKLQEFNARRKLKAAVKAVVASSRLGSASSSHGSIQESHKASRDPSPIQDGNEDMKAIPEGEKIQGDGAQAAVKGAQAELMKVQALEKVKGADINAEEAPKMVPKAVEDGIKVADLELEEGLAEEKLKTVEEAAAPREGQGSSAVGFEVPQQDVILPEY
Particulars: at 0.1 µM.

The target of test [15] is T4, Calcium/calmodulin-dependent protein kinase type IV (Homo sapiens). As to conditions: at 1 µM.
The target in test [16] is T5, Serine/threonine-protein kinase Chk1 (Homo sapiens) (UniProt O14757).
T5 sequence (whole entry): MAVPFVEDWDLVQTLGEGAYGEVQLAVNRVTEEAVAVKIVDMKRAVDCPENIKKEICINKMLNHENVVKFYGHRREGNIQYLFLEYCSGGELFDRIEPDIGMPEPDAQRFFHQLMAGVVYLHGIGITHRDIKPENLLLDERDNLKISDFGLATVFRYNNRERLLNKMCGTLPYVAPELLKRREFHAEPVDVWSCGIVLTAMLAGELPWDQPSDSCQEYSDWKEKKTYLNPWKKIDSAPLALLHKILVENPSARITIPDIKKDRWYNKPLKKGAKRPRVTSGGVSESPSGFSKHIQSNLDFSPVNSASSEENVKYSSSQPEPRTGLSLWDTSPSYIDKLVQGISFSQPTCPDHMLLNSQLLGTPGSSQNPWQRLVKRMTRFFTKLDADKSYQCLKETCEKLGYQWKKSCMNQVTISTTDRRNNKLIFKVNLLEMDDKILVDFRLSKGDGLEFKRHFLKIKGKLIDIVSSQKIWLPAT
Particulars: at 0.1 µM.

The target of test [17] is T5, Serine/threonine-protein kinase Chk1 (Homo sapiens). Particulars: at 1 µM.
Test [18] concerns the target Serine/threonine-protein kinase Chk2 (Homo sapiens) (UniProt O96017). Particulars: at 0.1 µM.
Test [19] has the same target. Particulars: at 1 µM.
For test [20], the target named is Death-associated protein kinase 1 (Homo sapiens) (UniProt P53355). As to conditions: at 0.1 µM.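 Further: reported figure is the mean inhibition of DAPK1.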
Sequence of Death-associated protein kinase 1 (Homo sapiens) (P53355 whole entry, looked up): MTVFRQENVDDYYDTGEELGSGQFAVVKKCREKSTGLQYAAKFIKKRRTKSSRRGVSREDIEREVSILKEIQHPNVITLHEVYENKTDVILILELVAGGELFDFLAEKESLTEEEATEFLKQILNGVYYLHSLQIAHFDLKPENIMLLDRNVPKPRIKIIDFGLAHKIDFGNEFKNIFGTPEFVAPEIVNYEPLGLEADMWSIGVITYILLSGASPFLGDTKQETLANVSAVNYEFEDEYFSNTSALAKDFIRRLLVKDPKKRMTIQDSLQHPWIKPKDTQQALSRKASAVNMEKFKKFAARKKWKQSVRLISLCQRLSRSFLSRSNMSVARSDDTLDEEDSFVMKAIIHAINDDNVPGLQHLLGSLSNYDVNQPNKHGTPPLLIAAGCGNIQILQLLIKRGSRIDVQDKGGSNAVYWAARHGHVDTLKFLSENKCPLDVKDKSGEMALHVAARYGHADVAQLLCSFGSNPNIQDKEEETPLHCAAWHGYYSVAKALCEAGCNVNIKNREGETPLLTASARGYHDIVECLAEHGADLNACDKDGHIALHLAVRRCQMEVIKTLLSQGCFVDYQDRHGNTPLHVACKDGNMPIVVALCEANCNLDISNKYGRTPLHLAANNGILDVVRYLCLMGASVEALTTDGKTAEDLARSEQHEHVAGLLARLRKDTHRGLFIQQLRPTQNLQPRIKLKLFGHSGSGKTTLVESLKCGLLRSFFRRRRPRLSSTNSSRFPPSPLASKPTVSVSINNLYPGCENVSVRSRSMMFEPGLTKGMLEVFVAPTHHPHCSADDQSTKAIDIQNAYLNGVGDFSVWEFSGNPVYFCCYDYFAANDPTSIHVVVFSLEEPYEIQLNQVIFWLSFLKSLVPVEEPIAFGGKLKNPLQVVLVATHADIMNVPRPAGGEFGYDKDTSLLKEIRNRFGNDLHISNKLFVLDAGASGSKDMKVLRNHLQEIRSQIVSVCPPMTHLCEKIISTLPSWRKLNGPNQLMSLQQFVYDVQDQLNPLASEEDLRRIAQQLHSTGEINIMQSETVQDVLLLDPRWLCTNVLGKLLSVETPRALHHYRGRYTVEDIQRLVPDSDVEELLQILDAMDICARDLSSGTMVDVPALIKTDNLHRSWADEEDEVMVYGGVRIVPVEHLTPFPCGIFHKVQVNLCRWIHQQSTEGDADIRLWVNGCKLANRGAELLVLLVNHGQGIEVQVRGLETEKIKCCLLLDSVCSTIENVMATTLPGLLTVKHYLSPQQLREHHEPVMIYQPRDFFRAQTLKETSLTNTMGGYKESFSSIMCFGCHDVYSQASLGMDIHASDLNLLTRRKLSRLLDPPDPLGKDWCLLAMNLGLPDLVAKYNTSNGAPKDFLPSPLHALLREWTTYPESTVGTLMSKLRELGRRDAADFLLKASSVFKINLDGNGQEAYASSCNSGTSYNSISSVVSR

Sequence of Calcium/calmodulin-dependent protein kinase type II subunit delta (Homo sapiens) (Q13557 whole entry): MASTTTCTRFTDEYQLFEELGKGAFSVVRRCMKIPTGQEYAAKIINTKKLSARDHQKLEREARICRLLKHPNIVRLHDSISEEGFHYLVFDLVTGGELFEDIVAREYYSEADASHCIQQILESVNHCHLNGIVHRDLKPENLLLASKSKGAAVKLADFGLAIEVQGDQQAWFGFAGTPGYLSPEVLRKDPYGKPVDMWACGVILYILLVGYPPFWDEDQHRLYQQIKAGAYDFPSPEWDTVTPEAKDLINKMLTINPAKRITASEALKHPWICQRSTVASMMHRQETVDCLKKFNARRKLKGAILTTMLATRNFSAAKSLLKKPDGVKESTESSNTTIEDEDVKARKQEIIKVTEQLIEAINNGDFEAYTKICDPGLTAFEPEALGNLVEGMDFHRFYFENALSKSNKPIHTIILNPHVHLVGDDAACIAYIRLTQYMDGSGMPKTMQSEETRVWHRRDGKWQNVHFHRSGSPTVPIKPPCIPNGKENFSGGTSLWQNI
Sequence of Calcium/calmodulin-dependent protein kinase type 1D (Homo sapiens) (Q8IU85 whole entry, looked up): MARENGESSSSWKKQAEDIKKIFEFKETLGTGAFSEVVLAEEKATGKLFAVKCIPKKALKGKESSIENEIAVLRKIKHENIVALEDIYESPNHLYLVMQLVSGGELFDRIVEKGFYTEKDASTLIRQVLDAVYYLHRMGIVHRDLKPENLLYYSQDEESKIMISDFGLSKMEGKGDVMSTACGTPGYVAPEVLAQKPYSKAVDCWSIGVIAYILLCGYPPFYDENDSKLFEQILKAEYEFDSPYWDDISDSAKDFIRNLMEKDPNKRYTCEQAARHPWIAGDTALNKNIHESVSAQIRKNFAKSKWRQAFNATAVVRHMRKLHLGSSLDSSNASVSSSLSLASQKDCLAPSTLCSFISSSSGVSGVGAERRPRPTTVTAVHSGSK
Sequence of Serine/threonine-protein kinase Chk2 (Homo sapiens) (O96017 whole entry): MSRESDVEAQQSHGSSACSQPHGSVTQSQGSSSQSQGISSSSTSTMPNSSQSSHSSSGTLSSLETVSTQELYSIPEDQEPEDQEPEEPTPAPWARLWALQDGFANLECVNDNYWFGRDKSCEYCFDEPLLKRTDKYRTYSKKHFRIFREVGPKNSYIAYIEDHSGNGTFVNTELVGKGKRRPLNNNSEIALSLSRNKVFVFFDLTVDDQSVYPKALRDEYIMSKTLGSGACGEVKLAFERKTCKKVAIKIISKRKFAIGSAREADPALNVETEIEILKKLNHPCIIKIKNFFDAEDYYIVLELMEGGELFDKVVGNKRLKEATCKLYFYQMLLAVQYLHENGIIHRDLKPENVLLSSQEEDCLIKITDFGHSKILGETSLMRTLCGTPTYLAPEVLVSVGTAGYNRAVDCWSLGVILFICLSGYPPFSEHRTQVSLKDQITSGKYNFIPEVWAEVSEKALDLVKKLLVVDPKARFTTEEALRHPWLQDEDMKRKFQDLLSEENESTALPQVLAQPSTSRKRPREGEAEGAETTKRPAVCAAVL
Sequence of 5'-AMP-activated protein kinase catalytic subunit alpha-2 (Homo sapiens) (P54646 whole entry, looked up): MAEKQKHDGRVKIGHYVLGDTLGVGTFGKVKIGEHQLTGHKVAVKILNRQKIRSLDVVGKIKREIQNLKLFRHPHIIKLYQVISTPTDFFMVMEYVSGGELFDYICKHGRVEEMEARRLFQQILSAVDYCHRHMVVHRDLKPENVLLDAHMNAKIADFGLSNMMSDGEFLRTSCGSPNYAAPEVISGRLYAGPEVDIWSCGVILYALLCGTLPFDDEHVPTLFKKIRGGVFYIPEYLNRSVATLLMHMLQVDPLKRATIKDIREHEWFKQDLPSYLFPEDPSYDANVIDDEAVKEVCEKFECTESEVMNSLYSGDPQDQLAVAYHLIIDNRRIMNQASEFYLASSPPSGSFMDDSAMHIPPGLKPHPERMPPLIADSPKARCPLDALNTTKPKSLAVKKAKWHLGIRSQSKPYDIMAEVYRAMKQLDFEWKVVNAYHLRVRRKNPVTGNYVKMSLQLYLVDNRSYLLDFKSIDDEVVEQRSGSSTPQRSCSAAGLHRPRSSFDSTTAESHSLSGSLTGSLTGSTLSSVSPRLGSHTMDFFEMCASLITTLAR

With `Cc1ccc(C(=O)NC2CCC2)cc1-c1ccc(C(=O)NCC2CC2)cc1`, the inhibition in test [1] came to 0.57%; in test [2], 0.27%; in test [3], 5.25%; in test [4], 1.77%; in test [5], 3.1%; in [6], 1.53%. In addition, the inhibition in [7] was determined as 4.25%; in test [8], 0.09%; in [9], 2.93%; in test [10], 3.06%; in [11], 2.38%; in test [12] it was 1.89%. Also, the inhibition is 1.44% in test [13]; 0.4% in test [14]; 0.59% in test [15]; 2.53% in test [16]; 2.39% in test [17]; 1.83% in test [18]. Moreover, the inhibition in test [19] stood at 3.06%; in test [20] it was 2.9%.

As for `NS(=O)(=O)c1ccc(N/N=C2\C(=O)Nc3ccc(C(=O)NCCCn4ccnc4)cc32)cc1`, the inhibition in test [1] was determined as 26.3%; in test [2] it was 19.4%; in test [3], 66.4%; in test [4], 4.96%; in test [5] it was 31.2%; in test [6], 8.96%. The inhibition in test [7] came to 46%; in test [8], 0.1%; in [9], 2.23%; in test [10], 3.04%; in test [11], 4.11%; in test [12] it was 2.56%. Moreover, the inhibition in test [13] was 8.04%; in test [14], -1.35%; in [15] it was -4.25%; in test [16] it was 10.4%; in [17], 19.3%; in test [18], 10.6%. Moreover, the inhibition was found to be 19% in test [19] and 11.1% in test [20].

In the case of `O=C(Nc1n[nH]c2cc(-c3cc(F)ccc3F)ccc12)C1CC1`, the inhibition in test [1] is 9.82%; in test [2], -2.28%; in test [3] it was -2.43%; in test [4], 2.17%; in [5], 15.3%; in test [6], 3.03%. Further, the inhibition in [7] was 14.1%; in test [8] it was -0.34%; in [9], 1.27%; in test [10], 1.96%; in [11], 2.68%; in test [12] it was 3.1%. In addition, the inhibition in test [13] was 25.3%; in test [14], 1.86%; in test [15] it was 1.99%; in test [16], -0.4%; in test [17], 1.41%; in test [18] it was 2.67%. In addition, the results for the inhibition in test [19] and in [20] were 3.25% and -0.82%, respectively.

`Fc1ccc(-c2nc3n(c2-c2ccncc2)CCS3)cc1`: the inhibition worked out at 5.23% in test [1]; 0.54% in [2]; 2.44% in [3]; 0.25% in test [4]; 0.24% in [5]; 0.52% in [6]. In addition, the inhibition in [7] was 0.5%; in test [8], 0.49%; in test [9], -0.26%; in [10], 3.63%; in test [11], 3.82%; in test [12], 4.18%. Besides, the inhibition in test [13] was found to be 4.28%; in [14] it was 0.62%; in test [15], 0.23%; in [16] it was 0.32%; in test [17], 3.69%; in [18], 2.74%. The inhibition in test [19] turned out to be 3.47%; in [20] it was 2.36%.
